Outcome data for 37 compounds are collected here from PubChem BioAssay AID1117283 (Broad Institute, 2014).

Results with a measured potency or affinity are listed apart. Activity calls are given as the source filed them.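 The calls were made as follows: active = fluorescent signal decreased by at least 40%; inconclusive = no clear call, values can overlap the other calls; inactive = the rest, including activity opposite to the expected direction.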

This test in a line: inhibition of fibronectin matrix deposition – AH1F cells, Alexa488-fibronectin fluorescence, cherry-pick, set 2, dose response (AID 1117283).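 Also: AH1F fibroblasts given Alexa488-labelled fibronectin at 24 nM final.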 To be noted: AH1F fibroblasts, overnight; series mostly up to 35 µM.
In the case of `COc1cccc(-c2ccc3c(c2)[C@H]2[C@H](CCN2S(=O)(=O)c2cccc(OC)c2)[C@H](CO)N3)c1`, the compound was classed as inactive.

Regarding `O=S(=O)(c1cccc(F)c1)N1CC[C@@H]2[C@@H](CO)Nc3ccc(-c4cccc(F)c4)cc3[C@@H]21`, the outcome was inactive. With `N#C[C@H]1[C@@H](c2ccccc2C2=CCCCC2)[C@@H](CO)N1S(=O)(=O)c1ccccc1` the entry was “inactive”; with `CC(C)Cc1nnc(NC(=O)CSc2nc(N)cc(=O)[nH]2)s1`, “inactive”.

Consider `C[C@H]1CN([C@@H](C)CO)C(=O)c2cccc(NC(=O)Nc3ccc(C(F)(F)F)cc3)c2O[C@H]1CN(C)C(=O)Nc1cccc2ccccc12`, for which the call was inactive. As for `C[C@@H]1CN([C@H](C)CO)C(=O)c2cc(NC(=O)CCCN(C)C)ccc2O[C@@H]1CN(C)Cc1ccc(-c2ccccc2)cc1`, the entry is “inactive”; as for `O=C(c1cccnc1)N1C[C@@H]2[C@H](c3ccccc31)[C@@H](CO)N2CC1CCCC1`, “inactive”. In the case of `COc1cccc(CNC(=O)CCc2nnc3ccc(NCCCN4CCCC4=O)nn23)c1`, the result was inactive. Consider `COc1ncccc1C(=O)NC1CCCc2c1cnn2-c1ccc(C)c(C)c1` (configuration not stated), for which the compound was classed as inactive.

Consider `COC(=O)C[C@@H]1CC[C@H]2[C@@H](COc3ccc(NC(=O)Cc4cccs4)cc3C(=O)N2C)O1`, for which the result was inactive. For the compound `O=C(CCC(=O)c1cccs1)NCc1cccnc1`, the compound was called inactive. `CN1c2ccc(-c3ccccc3)cc2[C@H]2[C@H](CCN2C(=O)CN2CCOCC2)[C@@H]1CO`: the outcome was inactive.

As to `CO[C@@H]1CN(C)C(=O)c2ccc(NC(=O)c3ccc(-c4ccccc4)cc3)cc2OC[C@@H](C)NC[C@@H]1C`, the compound was called inactive. As for `CO[C@@H]1CN(C)C(=O)c2cc(NC(=O)Nc3ccc(Cl)c(Cl)c3)ccc2OC[C@H](C)NC[C@@H]1C`, the entry is “inactive”. Take `N#Cc1ccc(-c2ccc3c(c2)[C@@H]2[C@@H](CCN2S(=O)(=O)c2cccc(F)c2)[C@H](CO)N3)cc1`: the compound was called inactive.

Take `O=S(=O)(c1cccc(F)c1)N1CC[C@@H]2[C@H](CO)Nc3ccc(-c4cccc(F)c4)cc3[C@@H]21`: the result was inactive. For the compound `CN(C)C(=O)c1ccc(-c2ccc3c(c2)[C@H]2[C@H](CCN2C(=O)c2ccc(F)cc2)[C@@H](CO)N3C)cc1`, the outcome was inactive. With `C[C@@H]1CN([C@H](C)CO)C(=O)c2cc(-c3ccccc3)cnc2O[C@H]1CN(C)C(=O)c1cccc(F)c1` the entry was “inactive”; with `CO[C@H]1CN(C)C(=O)c2ccc(NC(=O)c3ccc(-c4ccccc4)cc3)cc2OC[C@H](C)NC[C@H]1C`, “inactive”; with `COc1ccc(-c2csc(CCn3nc(C)cc3C)n2)cc1OC`, “inactive”.

Regarding `CO[C@H]1CN(C)C(=O)c2ccc(NC(=O)Nc3ccc(Cl)c(Cl)c3)cc2OC[C@H](C)NC[C@H]1C`, the result was inactive.

Turning to `C[C@H](CO)N1C[C@H](C)[C@@H](CN(C)C(=O)c2cccc(F)c2)Oc2ncc(-c3ccccc3)cc2C1=O`, the call was inactive. As for `COCC(=O)Nc1ccc2c(c1)C(=O)N(C)[C@@H]1CC[C@@H](CC(=O)NCc3ccccc3Cl)O[C@H]1CO2`, the entry is “inactive”. As for `CC(C)(C)c1cc(Cl)c(O)c(NC(=S)NC(=O)c2cccnc2)c1`, the entry is “inactive”; as for `CN1c2ccc(-c3ccccc3)cc2[C@H]2[C@H](CCN2C(=O)CN2CCOCC2)[C@H]1CO`, “inactive”; as for `N#C[C@@H]1[C@H](c2ccccc2C2=CCCCC2)[C@H](CO)N1S(=O)(=O)c1ccccc1`, “inactive”. Take `C[C@@H]1CN([C@H](C)CO)C(=O)c2cc(-c3ccccc3)cnc2O[C@@H]1CN(C)Cc1ccccc1`: the compound was called inactive. With `O=C(Nc1cc(Sc2nc3ccccc3s2)cc([N+](=O)[O-])c1)c1ccccc1F` the entry was “inactive”.

Take `O=C(NCCS(=O)(=O)N1CCN(c2ccc(F)cc2)CC1)c1ccc(Br)o1`: the call was inactive. On to `COc1ccccc1CNc1nc(NCc2cnc(C)cn2)c2sccc2n1`, for which the call was inactive. For `O=S(=O)(c1cccc(F)c1)N1CC[C@H]2[C@H](CO)Nc3ccc(-c4cccc(F)c4)cc3[C@H]21`, the call was inactive. With `CO[C@@H]1CN(C)C(=O)c2ccc(NC(=O)c3ccc(-c4ccccc4)cc3)cc2OC[C@H](C)NC[C@H]1C` the entry was “inactive”; with `Cc1ccc(S(=O)(=O)N2CC[C@@H]3[C@@H](CO)Nc4ccc(-c5cccc(C(=O)N(C)C)c5)cc4[C@@H]32)cc1`, “inactive”; with `C[C@H](O)C#Cc1ccc2c(c1)O[C@H](CN(C)C)[C@H](C)CN([C@H](C)CO)S2(=O)=O`, “inactive”.

Take `CCc1nc2c(OCCc3cccc(OC)c3)cccn2c1N(C)C(=O)c1ccc(C)cc1`: the call was inactive. Consider `CC(NC(=O)CSc1ccc(S(=O)(=O)N2CCOCC2)cn1)c1ccc(Cl)cc1Cl` (configuration not stated), for which the compound was called inactive. Regarding `CC1CN(C(=O)c2cc3c(=O)n4ccccc4nc3n2C)CC(C)O1` (configuration not stated), the call was inactive.
